Screens from PubChem.
ALDH1A1 inh – ALDH1A1 (human) enzyme inhibition. P00352. Purified ALDH1A1, NADH fluorescence, propionaldehyde substrate. Potency, µM (titrated, usually from 75.3 µM), hits mostly inhibitors. 7.3% of 220,000 active; active = well fitted inhibition curve with a large enough effect, not every such curve was filed as active; inconclusive = small, poorly fitted or top-dose-only effect, or another doubt; inactive = no such curve, though single readings can be large or run the other way
HPGD inh – HPGD (human) dehydrogenase inhibition; Potency, µM, usual class: inhibitors; purified HPGD, NADH fluorescence kinetic, PGE2 substrate; P15428; 4.3% of 150,000 active; active = well fitted inhibition curve with a large enough effect, not every such curve was filed as active; inconclusive = small, poorly fitted or top-dose-only effect, or another doubt; inactive = no such curve, though single readings can be large or run the other way
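NADH formation kinetics: reaction with 30 uM PGE2 and 1 mM NAD+ (final), 20 nM enzyme, Tris-HCl pH 8 with Tween 20, after 15 min compound preincubation at room temperature. Fluorescence change, last versus first of five reads.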
HTT cytoprotect – protects HTT-Q103 PC12 cells, measured by ATP. PC12 HTT-Q103 induced, cytoprotection, ATP luminescence, 40 h. Potency, µM (highest dose often 56.4 µM), usual class: activators. 0.14% of 230,000 active; also: nearly all actives have a fitted effect of over 45% in size
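Rat PC12, Q103 Htt exon1-GFP fusion, ecdysone promoter; tebufenozide inducer 100 nM final; compound titration; qHTS, 1500 cells/well; ATPlite luminescent read.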
CBFb-RUNX1 inh – inhibitors of human CBF-beta and RUNX1 interaction; Q01196+Q13951; AlphaScreen CBFb-His/RUNX1-biotin binding, biochemical; Potency, µM (top dose mostly 59.8 µM), most hits filed as inhibitors; 230,000 tested, under 10 active; AID 1477
Target sequence (Q01196 whole entry, looked up): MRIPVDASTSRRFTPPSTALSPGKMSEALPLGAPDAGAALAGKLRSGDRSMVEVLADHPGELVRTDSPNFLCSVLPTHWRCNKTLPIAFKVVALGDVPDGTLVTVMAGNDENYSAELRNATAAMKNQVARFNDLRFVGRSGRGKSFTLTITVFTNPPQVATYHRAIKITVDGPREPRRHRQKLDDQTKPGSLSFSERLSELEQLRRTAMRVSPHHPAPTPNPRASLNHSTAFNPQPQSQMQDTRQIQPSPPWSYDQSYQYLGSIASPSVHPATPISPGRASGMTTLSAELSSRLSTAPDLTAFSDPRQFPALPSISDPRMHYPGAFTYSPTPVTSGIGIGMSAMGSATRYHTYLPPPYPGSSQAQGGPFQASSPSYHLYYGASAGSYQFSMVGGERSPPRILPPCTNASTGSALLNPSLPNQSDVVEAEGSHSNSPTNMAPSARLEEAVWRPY
Target sequence (Q13951 whole entry, looked up): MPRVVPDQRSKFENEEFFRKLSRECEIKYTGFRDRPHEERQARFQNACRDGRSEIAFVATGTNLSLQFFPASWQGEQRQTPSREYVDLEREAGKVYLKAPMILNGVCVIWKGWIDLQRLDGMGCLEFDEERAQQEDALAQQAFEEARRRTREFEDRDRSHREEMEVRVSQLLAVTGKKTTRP
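Room-temperature protein-protein interaction test with 30 nM each of His-tagged CBF-beta and biotinylated RUNX1, 15 min with compound, then 90 min with nickel plus streptavidin beads. Signal read in AlphaScreen mode.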
HttQ103 aggreg – reduces HttQ103-GFP aggregates in PC12 cells. PC12 HttQ103-GFP aggregates, Acumen cytometry, 40 h. Potency, µM (top dose mostly 46.1 µM), hits mostly inhibitors. 1.1% of 220,000 active. AID 1688; also: nearly all actives have a fitted effect of over 60% in size
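Read-out: GFP aggregate count by laser scanning cytometer (488 nm excitation, 500-530 nm emission, 1–25 µm objects >6 SD above background). Cells: PC12, inducible HTTex1-Q103-GFP, 100 nM tebufenozide; compounds titrated.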
JMJD2E inh – blocks human JMJD2E demethylase activity; B2RXH2; JMJD2E catalytic domain, FDH-coupled NADH fluorescence (FDH is formaldehyde dehydrogenase); Potency, µM (highest dose often 57.1 µM), actives largely listed as inhibitors; 1.6% of 230,000 active; active = well fitted inhibition curve with a large enough effect, not every such curve was filed as active; inconclusive = small, poorly fitted or top-dose-only effect, or another doubt; inactive = no such curve, though single readings can be large or run the other way; also: nearly all actives have a fitted effect of over 50% in size
Each line names hits and unclear results; the compound was inactive in the other large screens. The list is not random: actives were taken first. Their share in the collection is about 9.8%. Unless noted, calls follow the shape of the dose curve; as a rule, active = well fitted curve in the direction sought with a large enough effect; inconclusive = small, poorly fitted or top-dose-only effect, or another doubt; inactive = no such curve, though single readings can be large; an effect the other way counts as inactive or inconclusive.

CC(=O)c1cccc(NC(=O)CCS(=O)(=O)c2cccc3nsnc23)c1	ALDH1A1 inh 22.4µM, HPGD inh 28.2µM
Cc1cccc(NC(=O)c2ccccc2Br)n1	ALDH1A1 inh inconclusive, HPGD inh 25µM
COC(=O)Cc1cn(-c2ncc(C(F)(F)F)cc2Cl)c2ccccc12	ALDH1A1 inh inconclusive, HPGD inh inconclusive
COc1cc(OC)cc(C(=O)NC(=S)NCCc2ccccc2)c1	ALDH1A1 inh 1.1µM
CCN(CC)S(=O)(=O)c1ccc(S(=O)(=O)N(Cc2ccccn2)Cc2ccco2)cc1	ALDH1A1 inh 1.8µM, HttQ103 aggreg inconclusive
O=C(NCc1ccccc1)C1=C[C@@H](c2coc3ccccc3c2=O)C[C@@H](OCc2ccc(CO)cc2)O1	ALDH1A1 inh 7.9µM (no result: HPGD inh)
CSc1nc(N)nc(SCC(=O)c2ccccc2)c1C#N	ALDH1A1 inh inconclusive
CCOc1cccc(C(=O)NC(=S)Nc2cccnc2)c1	ALDH1A1 inh inconclusive, JMJD2E inh inconclusive
CCCNC(=O)CSc1nc2ccccc2c(=O)n1CCC	ALDH1A1 inh inconclusive (no result: HPGD inh)
COc1ccc(N2CCN(C(C)C(=O)N3CCCC3)CC2)cc1 (stereo not given)	ALDH1A1 inh inconclusive, JMJD2E inh inconclusive (no result: HPGD inh)
Cc1c(Cl)cccc1NC(=S)NCCc1ccc(C(F)(F)F)cc1	HttQ103 aggreg inconclusive (no result: HPGD inh)
Cc1cccc(C(=O)NC2CC3CCCC(C2)N3C(=O)NC2CCCCC2)c1 (stereo not given)	none
COc1ccc2cc(C(=O)OC(C)C)sc(=O)c2c1OC	ALDH1A1 inh 5µM, HPGD inh inconclusive
Cn1ncc([N+](=O)[O-])c1C(=O)Nc1ccn(Cc2ccccc2F)n1	none
NC1=NC(=O)/C(=C/c2cn(CCC(=O)O)nc2-c2ccc(F)cc2)S1	HPGD inh 25µM
O=C(O)CN1C(=O)C2C3CC(C2C1=O)C1C(c2ccccc2)c2sc(=O)[nH]c2SC31 (stereo not given)	none
COc1ccc(/C=N/NC(=O)C(Cc2c[nH]c3ccccc23)NC(=O)OCC(C)C)cc1[N+](=O)[O-] (stereo not given)	ALDH1A1 inh 12.6µM
CC1(C)[C@H]2CC[C@]1(C)[C@@H](OC(=O)C[N+]1(C)CCOCC1)C2	none (no result: HPGD inh)
CN(C)C(=O)CCCCCCCCC(=O)N(C)C	none (no result: ALDH1A1 inh, HPGD inh)
O=C(O)CSc1nnc(Cc2cccc3ccccc23)n1-c1cc(C(F)(F)F)cc(C(F)(F)F)c1	none (no result: ALDH1A1 inh, HPGD inh)
Cc1ccc(NC(=O)COC(=O)/C=C/c2cccs2)cc1	HPGD inh 28µM
O=C1C(=Cc2ccco2)C(=O)c2ccccc21	ALDH1A1 inh 13µM, HTT cytoprotect inconclusive, CBFb-RUNX1 inh inconclusive, HttQ103 aggreg inconclusive
O=C(CSc1cccc[n+]1[O-])c1cc(Cl)ccc1Cl	ALDH1A1 inh inconclusive (no result: HPGD inh)
COC(=O)[C@H](CC(C)C)NC(=O)NCc1ccc(Cl)cc1	none (no result: ALDH1A1 inh, HPGD inh)
O=[N+]([O-])c1ccc(N2CCN(C(=S)Nc3cccc(F)c3)CC2)cc1	ALDH1A1 inh 14µM, HttQ103 aggreg inconclusive (no result: HPGD inh)
CCOC(=O)c1sc2nc(N3CCOCC3)c3c(c2c1N)CCN(C)C3	ALDH1A1 inh inconclusive, HPGD inh inconclusive, HTT cytoprotect 0.63µM, JMJD2E inh inconclusive (no result: HttQ103 aggreg)
O=C(c1cnccn1)N1CCC2(CCCN(c3ccccc3)C2)CC1	none (no result: CBFb-RUNX1 inh, HttQ103 aggreg, JMJD2E inh)
O=C(CNc1ccc(Br)cc1)c1ccccc1	ALDH1A1 inh 20µM
Cc1ccc(-c2nnc3ccc(SCC(=O)NCc4ccco4)nn23)cc1	JMJD2E inh inconclusive
O=C(/N=C1\NC(=O)C(F)(C(F)(F)F)S1)NC1CCCCC1 (stereo not given)	ALDH1A1 inh 7.1µM, HPGD inh 7.9µM, HttQ103 aggreg inconclusive
CCN(CC)c1ccc(/C=N/NC(=O)c2cc(C)nc3ccccc23)cc1	none (no result: ALDH1A1 inh, HPGD inh)
CCOc1ccccc1NC(=O)CC1SC(=N)N(c2ccccc2)C1=O (stereo not given)	none (no result: HPGD inh)
CCOC(=O)c1c(-c2ccc(F)cc2)csc1NC(=O)C1CCCO1 (stereo not given)	ALDH1A1 inh 11.2µM (no result: HPGD inh)
O=Cc1cc2ccccc2nc1SCc1ccc(Cl)cc1	HttQ103 aggreg inconclusive
CCC(C)N1C(=O)CN(C2CCCCCC2)C(=O)C1c1ccccc1F (stereo not given)	ALDH1A1 inh 16µM (no result: HPGD inh)
Cc1cc(C)cc(C(=O)NCC(=O)OCC(=O)Nc2ccc(C)cc2Br)c1	none (no result: HPGD inh)
COc1cc(-c2ccccc2)nc2ccccc12	HPGD inh 28µM
CCCN(C#N)c1nc(NCC)nc(NC(C)C)n1	ALDH1A1 inh 10µM
CCO/C=C/C(O)(CNC(=O)c1ccc(C(C)(C)C)cc1)C(F)(F)F (stereo not given)	HPGD inh 25µM
Cc1ccc(-c2c(C)sc3ncn(CC(=O)N4CCOCC4)c(=O)c23)cc1C	none (no result: ALDH1A1 inh, HPGD inh)
CCCCc1ccc(NC(=O)COCC)cc1	ALDH1A1 inh 14.1µM, HPGD inh 10µM
CC(=C1C(=O)c2ccccc2C1=O)N1CCC(C(N)=O)(N2CCCCC2)CC1	ALDH1A1 inh 20µM, JMJD2E inh inconclusive
CCOC(=O)c1ccc(NC(=O)c2ccccc2[N+](=O)[O-])cc1	ALDH1A1 inh inconclusive (no result: HTT cytoprotect)
NS(=O)(=O)c1ccc(CCNCC(=O)NC2CC2)cc1	JMJD2E inh inconclusive (no result: HPGD inh)
Cn1c(-c2cccc3ccccc23)n[nH]c1=S	JMJD2E inh inconclusive
CN1CC(=O)N(CC(=O)Nc2cccc(S(=O)(=O)N3CCOCC3)c2)C1=O	none (no result: HPGD inh)
COc1ccc(C(=O)N/N=C(\C)c2ccc3c(c2)C2C=CCC2C(c2ccccc2)N3)cc1 (stereo not given)	ALDH1A1 inh 11.2µM, HttQ103 aggreg inconclusive, JMJD2E inh 20µM
CCCc1ccc(OCc2ccc(C(=O)N3CCN(c4ccccn4)CC3)o2)c(OC)c1	HPGD inh inconclusive, HttQ103 aggreg 17.8µM
CCOC(=O)c1c(C)[nH]c2cc(Br)c(O)cc12	HTT cytoprotect inconclusive
CCC(=O)c1ccc(OCCSc2ncccn2)cc1	HPGD inh 32µM
COC(=O)c1cnn(-c2cc(Oc3ccccc3)ncn2)c1N	ALDH1A1 inh inconclusive (no result: HPGD inh)
Cc1nn(-c2ccccc2)c(Cl)c1C(=O)OC(C)C(=O)NC(=O)NC1CCCCC1 (stereo not given)	HttQ103 aggreg 11µM
